Experimental findings from PubChem BioAssay (NCATS) are described below.

Inconclusive results are not listed. Active and inactive are the calls of the source. Unless noted, calls follow the shape of the dose curve; as a rule, active = well fitted curve in the direction sought with a large enough effect; inconclusive = small, poorly fitted or top-dose-only effect, or another doubt; inactive = no such curve, though single readings can be large; an effect the other way counts as inactive or inconclusive. Some results are limits rather than exact numbers.

Experiment [1] deals with Glucocorticoid receptor (Homo sapiens) (UniProt P04150). In words: GR-EFC Redistribution (AID 451; calls by dose curve; also: potency is read from the fitted curve at half-maximal effect). As to conditions: CHO-K1 GR-EFC translocation, beta-gal luminescence, 2 h. In a few lines: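 CHO-K1 cells stably expressing nuclear-localized β-gal enzyme acceptor and GR fused C-terminally to the enzyme donor fragment; ligand-driven nuclear translocation restores β-gal by complementation. Compounds titrated up to 46 uM final, 2 h at 37 °C; luminescence read.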

In experiment [2] the target is Mitogen-activated protein kinase 10 (Mus musculus) (UniProt Q61831). In words: JNK3 AlphaScreen Assay (AID 530; active = well fitted curve in either direction with a large enough effect, not every such curve was filed as active;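 also: kinase came from lysate of stimulated human HepG2 cells; signal reports phosphorylation of biotinylated GST-cJun 1-79 at Ser73 with 10 µM ATP; % is scaled to controls: 0 for no effect and ±100 for the full control effect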). The following applies: JNK3 lysate, c-Jun phosphorylation; series mostly up to 57.1 µM. The gist of the method:
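Biotinylated GST-cJun(1-79) served as substrate for JNK3 in HepG2 lysates stimulated with IL-1beta and TNF-alpha. ATP was 10 uM final, pH 7.6. Ser73 phosphorylation was quantified by AlphaScreen (680 nm excitation).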

For experiment [3], the target named is Cytochrome P450 2D6 (Homo sapiens) (UniProt P10635). In words: qHTS Assay for Inhibitors and Substrates of Cytochrome P450 2D6 (AID 891). Also: potency is read from the fitted curve at half-maximal effect; nearly all actives have a fitted effect of over 60% in size. As to conditions: recombinant CYP2D6, luciferin-ME EGE luminescence; series mostly up to 57.1 µM. In a few lines:
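Luminescent read-out of luciferin formed by 5 nM human CYP2D6 demethylating 30 uM Luciferin-ME EGE (Km level) over 60 min at room temperature after NADPH regeneration addition. Data normalized to full inhibition by 1.43 uM quinidine.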

Experiment [4] in a line: qHTS Assay for Lipid Storage Modulators (AID 1519; calls by dose curve). As to conditions: Drosophila S3 cells, BODIPY lipid droplet/cell ratio, laser cytometry, cells loaded with oleic acid. The gist of the method: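 Cells seeded at 5,000 per well were treated with compounds over a concentration series and loaded with oleic acid (400 uM, as added). Lipid droplet fluorescence (488 nm excitation, 500-530 nm channel) was read by laser-scanning cytometry and normalized to 20 uM Triacsin C.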
For orientation: Quantitative high-throughput screening tests each substance at several concentrations.

Experiment [5] deals with DNA dC->dU-editing enzyme APOBEC-3G (Homo sapiens) (UniProt Q9HC16). In words: qHTS for inhibitors of Vif-A3G interactions: Validation (AID 588379). Also: 0% is about no effect. As to conditions: Vif-A3G protein interaction assay; series mostly up to 46.1 µM. The gist of the method: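 Yellow fluorescence (Ex 488, Em 500-530) of Vif-coexpressing HeLa A3G-eYFP cells, scanned by Acumen cytometer, reports blocked A3G degradation. Cells plated at 700/well overnight at 37 deg C before compound addition, then a further overnight compound incubation at 37 deg C.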

Experiment [6] deals with Zika virus NS2B-NS3 protease. The experiment is described as follows: Primary screen GU AMC qHTS for Zika virus inhibitors (AID 1347154).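 Also: 0% = no-inhibitor control and -100% = no-enzyme control; nearly all actives have a fitted effect of over 70% in size.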 The following applies: Zika NS2B-NS3 unlinked protease, AMC fluorogenic substrate; series mostly up to 54.1 µM. The gist of the method:
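Unlinked Zika NS2B hydrophilic domain/NS3 protease domain noncovalent complex (25 nM final) in 10 mM Tris-HCl pH 8.0, 0.01% Tween 20, with AMC peptide substrate. Fluorescence (ex 340, em 450 nm) change over 15 min, room temperature; percent inhibition fitted to 4-parameter Hill equation.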

A short description of experiment [7]: Counterscreen qHTS for small molecule stabilizers of the endoplasmic reticulum resident proteome: GLuc-NoTag assay (AID 1508627). Also: potency is read from the fitted curve at half-maximal effect.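 As to activity change, negative = inhibition: 0% = thapsigargin alone and -100% = DMSO vehicle control.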 As to conditions: Gaussia luciferase NoTag secretion counterscreen, luminescence, thapsigargin 100 nM for final 4 h; series mostly up to 76.4 µM. In a few lines: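 Secreted GLuc lacking the SERCaMP modification is measured in SH-SY5Y cells exposed to compound for 19 h and then to thapsigargin (100 nM, 4 h) to deplete ER calcium; hits retested at 11 concentrations, up to 76.6 uM.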
(In general: A counterscreen serves to expose hits that act by an unwanted route or on another target.)

Experiment [8] can be described thus: Confirmatory qHTS for small molecule stabilizers of the endoplasmic reticulum resident proteome: Secreted ER Calcium Modulated Protein (SERCaMP) assay (AID 1508628). Also: potency is read from the fitted curve at half-maximal effect; nearly all actives have a fitted effect of over 40% in size. The following applies: SERCaMP secreted luciferase ER calcium/proteostasis reporter; series mostly up to 76.3 µM. The gist of the method: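 GLuc-SERCaMP-expressing SH-SY5Y cells, pretreated 16 h with compound, are challenged with thapsigargin to empty ER calcium stores; after 4 h, coelenterazine is added directly to the medium and luminescence is imaged.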

The nature of experiment [9]: Cell Viability qHTS for small molecule stabilizers of the endoplasmic reticulum resident proteome (AID 1508629).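 Also: compound exposure about 46 h in total before the viability read.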 Also: potency is read from the fitted curve at half-maximal effect. As to conditions: cell viability counter-screen, 100 nM thapsigargin for final 4 h.
The nature of experiment [10]: Primary qHTS for small molecule stabilizers of the endoplasmic reticulum resident proteome: Secreted ER Calcium Modulated Protein (SERCaMP) assay (AID 1508630). Also: % is scaled to controls: 0 for no effect and ±100 for the full control effect. As to conditions: SH-SY5Y GLuc-SERCaMP (Gaussia luciferase released on ER calcium loss) secretion, thapsigargin, luminescence; series mostly up to 38.4 µM. The gist of the method:
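The SH-SY5Y reporter protocol was run at 3 concentrations up to 38.3 uM (primary) or 11 concentrations (follow-up): 16 h compound, 100 nM thapsigargin for 4 h, then extracellular luciferase luminescence.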

Experiment [11] can be described thus: AP1 Signaling Pathway (AID 357; active = well fitted curve in either direction with a large enough effect, not every such curve was filed as active;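 also: ME-180 reporter cells stimulated with EGF at its EC50 level; % is scaled to controls: 0 for no effect and ±100 for the full control effect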). As to conditions: ME-180 AP-1-bla reporter, EGF-induced, beta-lactamase ratio, 5 h; series mostly up to 38 µM. In a few lines:
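Cells are seeded overnight, exposed to compound titrations and an EC50 level of EGF for 5 hours at 37 °C, then loaded with CCF4 dye for 2.5 hours. Beta-lactamase activity under the AP-1 element is read as a blue/green ratio.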

Experiment [12] in a line: NFAT Signaling Pathway (AID 444; active = well fitted curve in either direction with a large enough effect, not every such curve was filed as active;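 also: carbachol stimulus at about its EC50 of 1 µM final; % is scaled to controls: 0 for no effect and ±100 for the full control effect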). As to conditions: Jurkat NFAT-bla M1, carbachol, beta-lactamase ratio, 5 h; at 38 µM (top of the series). In a few lines:
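Jurkat cells carrying an NFAT-driven β-lactamase reporter and co-transfected muscarinic M1 receptor were treated with compound plus carbachol (1 uM final, an EC50 level) for 5 h at 37 °C. CCF4 loading followed for 1 h at RT; 460/530 nm ratio gave %activity.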

The nature of experiment [13]: Stat Signaling Pathway (AID 446; active = well fitted curve in either direction with a large enough effect, not every such curve was filed as active). The following applies: ME-180 (cervical carcinoma) SIE beta-lactamase reporter, IL-6 stimulated, 5 h; series mostly up to 38 µM. In a few lines:
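Overnight-plated ME-180 cells bearing a STAT Inducible Element beta-lactamase reporter; 5 h co-exposure to compound and 40 pM IL-6; values normalized to 300 pM IL-6 and 125 nM JAK inhibitor controls.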

In experiment [14] the target is Guanine nucleotide-binding protein G(i) subunit alpha-1 (Homo sapiens) (UniProt P63096). The experiment is described as follows: qHTS Assay for Inhibitors of RGS12 GoLoco Motif Activity (Green Fluorophore) (AID 879).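 Also: 0% = labeled peptide with Gαi1 and full inhibition = labeled peptide alone without protein; negative values mean loss of peptide binding seen as reduced polarization.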 The following applies: Galphai1/FITC-RGS12 GoLoco peptide, fluorescence polarization; series mostly up to 57.1 µM. The gist of the method:
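A drop in FITC polarization marked displacement of the FITC-tagged RGS12 GoLoco peptide (10 nM) from Gαi1 (50 nM). Compounds were incubated 10 min at room temperature in Tris pH 7.5 buffer containing 150 mM NaCl, 0.1 mM GDP and 0.05% NP40; unlabeled peptide titration served as control.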

In experiment [15] the target is Muscarinic acetylcholine receptor M1 (Rattus norvegicus) (UniProt P08482). In words: qHTS Assay for Antagonists of Acetylcholine Muscarinic M1 Receptor: Measurement of IP-One Response (AID 944). Also: nearly all actives have a fitted effect of over 75% in size. The following applies: CHO-M1 cells, IP-One HTRF, antagonist mode; series mostly up to 46.1 µM. The gist of the method:
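Antagonism was measured as loss of carbachol-driven (EC80) IP1 accumulation in CHO cells carrying rat M1, using a homogeneous IP-One TR-FRET kit read at 620 and 665 nm.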

The target in experiment [16] is Pyruvate kinase (Leishmania mexicana) (UniProt Q27686). In words: qHTS Validation Assay for Inhibitors of Leishmania Mexicana Pyruvate Kinase (AID 945).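 Also: 0% = DMSO only neutral control wells.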 As to conditions: purified L. mexicana pyruvate kinase, enzyme activity, E451W mutant enzyme; series mostly up to 57.5 µM. The gist of the method: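 Mutant LmPYK (E451W), 0.2 nM, plus 0.5 mM PEP and 0.1 mM ADP in 50 mM imidazole pH 7.2 containing 0.01% Tween 20 and 0.05% BSA. Incubated 1 h at room temperature; luminescence via PKLight, normalized to DMSO.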

Experiment [17] deals with Alpha-galactosidase (Coffea arabica) (UniProt Q42656). The experiment is described as follows: Counterscreen for Glucocerebrosidase Inhibitors: qHTS Assay for Coffee Bean alpha-Galactosidase at pH 4.5 (AID 957).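 Also: plate controls were enzyme alone for no effect and no enzyme for full effect.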 The following applies: purified coffee bean alpha-galactosidase, fluorogenic substrate; series mostly up to 76.9 µM. In a few lines:
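Quantitative HTS of compounds (0.7 nM to 77 uM) against coffee bean alpha-galactosidase at pH 4.5, measuring 4-methylumbelliferone fluorescence released from 80 uM substrate.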

In experiment [18] the target is Alpha-galactosidase A (Homo sapiens) (UniProt P06280). The experiment is described as follows: Counterscreen for Glucocerebrosidase Inhibitors: qHTS Assay for Human alpha-Galactosidase at pH 4.5 (AID 992). Also: 0% is about no effect. The following applies: purified enzyme, fluorogenic substrate; series mostly up to 76.9 µM. The gist of the method:
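Each compound is preincubated briefly with 2 nM enzyme before substrate addition (80 uM); plates then sit 20 min at ambient temperature, are quenched with 1M NaOH/1M glycine, and read fluorometrically.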

In experiment [19] the target is alpha-glucosidase (Oryza sativa, rice) (UniProt Q653V4). The experiment is described as follows: Counterscreen for Glucocerebrosidase Inhibitors: qHTS Assay for Rice alpha-Glucosidase at pH 5.0 (AID 997).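 Also: 0% = full activity with enzyme and -100% = basal without enzyme.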 As to conditions: rice alpha-glucosidase enzyme activity; series mostly up to 76.9 µM. The gist of the method: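 Endpoint fluorogenic assay at pH 5.0: compounds (0.7 nM to 77 uM) titrated against 4 nM rice enzyme and 400 uM 4-MU-alpha-glucoside for 20 min at room temperature; NaOH/glycine stop, read ex 365/em 440 nm, Hill-fitted AC50.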

The target of experiment [20] is Alpha-galactosidase (Coffea arabica) (UniProt Q42656). The experiment is described as follows: Counterscreen for Glucocerebrosidase Inhibitors: qHTS Assay for Coffee Bean alpha-Galactosidase at pH 5.9 (AID 998).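 Also: plate controls were uninhibited enzyme for no effect and no-enzyme basal signal for full effect.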 As to conditions: coffee bean alpha-galactosidase enzyme assay; series mostly up to 76.9 µM. In a few lines:
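In 50 mM citric acid pH 5.9 with 0.005% Tween-20, coffee bean enzyme hydrolyses 80 uM 4-MU alpha-D-galactopyranoside over 20 min at RT. Activity is normalized to controls; AC50 comes from Hill-modelled concentration-response data.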

The target in experiment [21] is Cytochrome P450 3A4 (Homo sapiens) (UniProt P08684). The experiment is described as follows: qHTS Assay for Inhibitors and Substrates of Cytochrome P450 3A4 (AID 884). Also: potency is read from the fitted curve at half-maximal effect; nearly all actives have a fitted effect of over 50% in size. As to conditions: recombinant CYP3A4, Luciferin-PPXE luminescence; series mostly up to 57.1 µM. The gist of the method: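 Luminescent readout of luciferin produced by CYP3A4 (20 nM) dealkylation of Luciferin-PPXE, 25 uM (its KM). NADPH-driven reaction ran 60 min at RT after 10 min compound preincubation; data scaled to 57 uM ketoconazole as 100% inhibition.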

Experiment [22] concerns the target Cytochrome P450 2C19 (Homo sapiens) (UniProt P33261). In words: qHTS Assay for Inhibitors and Substrates of Cytochrome P450 2C19 (AID 899). Also: potency is read from the fitted curve at half-maximal effect; nearly all actives have a fitted effect of over 60% in size. The following applies: recombinant CYP2C19, luciferin-H EGE luminescence; series mostly up to 57.1 µM. In a few lines:
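In 50mM KPO4, the reaction held 5nM enzyme and KM-level (10uM) Luciferin-H EGE; it ran 60 min at 37C after NADPH regeneration and a 10 min compound preincubation. Luminescence values were scaled to 57uM ketoconazole as complete inhibition.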

Sequence of Alpha-galactosidase (Coffea arabica) (Q42656 whole entry, looked up): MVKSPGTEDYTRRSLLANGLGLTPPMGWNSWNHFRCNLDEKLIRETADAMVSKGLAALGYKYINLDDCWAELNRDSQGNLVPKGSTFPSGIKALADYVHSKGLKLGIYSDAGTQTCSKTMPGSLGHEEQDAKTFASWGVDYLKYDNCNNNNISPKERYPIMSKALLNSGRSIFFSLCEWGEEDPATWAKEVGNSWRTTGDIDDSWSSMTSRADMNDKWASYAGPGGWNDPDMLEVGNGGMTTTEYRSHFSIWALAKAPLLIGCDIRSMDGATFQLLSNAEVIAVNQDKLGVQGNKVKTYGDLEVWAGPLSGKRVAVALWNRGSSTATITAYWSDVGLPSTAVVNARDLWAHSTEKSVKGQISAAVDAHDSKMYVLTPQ
Sequence of Muscarinic acetylcholine receptor M1 (Rattus norvegicus) (P08482 whole entry, looked up): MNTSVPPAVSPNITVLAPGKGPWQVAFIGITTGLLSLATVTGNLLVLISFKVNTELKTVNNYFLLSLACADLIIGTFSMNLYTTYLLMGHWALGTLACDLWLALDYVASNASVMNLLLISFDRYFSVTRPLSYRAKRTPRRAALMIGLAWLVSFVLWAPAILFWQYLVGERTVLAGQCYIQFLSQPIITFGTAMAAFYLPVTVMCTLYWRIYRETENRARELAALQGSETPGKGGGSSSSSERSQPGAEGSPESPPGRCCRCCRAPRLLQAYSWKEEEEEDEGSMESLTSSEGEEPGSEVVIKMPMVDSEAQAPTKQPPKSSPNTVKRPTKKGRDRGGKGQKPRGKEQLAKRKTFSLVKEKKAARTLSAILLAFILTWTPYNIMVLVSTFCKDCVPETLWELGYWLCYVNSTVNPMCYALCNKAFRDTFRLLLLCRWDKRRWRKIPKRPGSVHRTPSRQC
Sequence of Guanine nucleotide-binding protein G(i) subunit alpha-1 (Homo sapiens) (P63096 whole entry, looked up): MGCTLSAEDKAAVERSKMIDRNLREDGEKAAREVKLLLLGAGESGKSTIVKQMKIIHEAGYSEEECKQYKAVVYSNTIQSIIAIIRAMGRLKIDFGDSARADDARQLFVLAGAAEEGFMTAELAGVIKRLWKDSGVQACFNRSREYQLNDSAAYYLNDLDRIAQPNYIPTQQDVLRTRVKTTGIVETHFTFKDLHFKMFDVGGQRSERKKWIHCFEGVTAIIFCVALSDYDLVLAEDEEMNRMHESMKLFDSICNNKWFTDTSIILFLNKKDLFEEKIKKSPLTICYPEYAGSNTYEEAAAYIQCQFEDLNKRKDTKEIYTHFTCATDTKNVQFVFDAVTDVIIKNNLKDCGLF
Sequence of Pyruvate kinase (Leishmania mexicana) (Q27686 2-499 E452W): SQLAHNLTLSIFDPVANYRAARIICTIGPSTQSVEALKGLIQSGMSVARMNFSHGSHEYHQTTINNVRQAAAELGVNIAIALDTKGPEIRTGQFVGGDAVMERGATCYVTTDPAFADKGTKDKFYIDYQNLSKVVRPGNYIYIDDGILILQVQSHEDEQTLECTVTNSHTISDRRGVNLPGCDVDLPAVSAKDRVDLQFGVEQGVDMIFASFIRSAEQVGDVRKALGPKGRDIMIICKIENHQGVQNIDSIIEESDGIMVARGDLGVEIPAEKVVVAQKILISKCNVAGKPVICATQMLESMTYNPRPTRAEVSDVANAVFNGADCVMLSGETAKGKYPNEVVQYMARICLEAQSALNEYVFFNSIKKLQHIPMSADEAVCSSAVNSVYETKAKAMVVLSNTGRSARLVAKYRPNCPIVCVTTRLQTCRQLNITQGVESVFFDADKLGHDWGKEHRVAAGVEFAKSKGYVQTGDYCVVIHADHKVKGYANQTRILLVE
Sequence of Alpha-galactosidase A (Homo sapiens) (P06280 whole entry, looked up): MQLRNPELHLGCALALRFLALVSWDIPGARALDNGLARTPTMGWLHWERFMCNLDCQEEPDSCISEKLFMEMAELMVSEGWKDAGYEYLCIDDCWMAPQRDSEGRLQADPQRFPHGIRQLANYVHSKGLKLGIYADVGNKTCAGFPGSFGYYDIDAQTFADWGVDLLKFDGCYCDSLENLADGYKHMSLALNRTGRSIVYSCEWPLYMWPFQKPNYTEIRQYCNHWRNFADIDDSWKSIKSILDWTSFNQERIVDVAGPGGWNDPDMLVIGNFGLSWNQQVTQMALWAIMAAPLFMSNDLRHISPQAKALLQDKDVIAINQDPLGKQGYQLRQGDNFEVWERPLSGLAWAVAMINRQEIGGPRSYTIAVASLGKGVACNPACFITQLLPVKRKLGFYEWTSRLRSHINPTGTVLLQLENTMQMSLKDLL
Sequence of Cytochrome P450 2C19 (Homo sapiens) (P33261 whole entry, looked up): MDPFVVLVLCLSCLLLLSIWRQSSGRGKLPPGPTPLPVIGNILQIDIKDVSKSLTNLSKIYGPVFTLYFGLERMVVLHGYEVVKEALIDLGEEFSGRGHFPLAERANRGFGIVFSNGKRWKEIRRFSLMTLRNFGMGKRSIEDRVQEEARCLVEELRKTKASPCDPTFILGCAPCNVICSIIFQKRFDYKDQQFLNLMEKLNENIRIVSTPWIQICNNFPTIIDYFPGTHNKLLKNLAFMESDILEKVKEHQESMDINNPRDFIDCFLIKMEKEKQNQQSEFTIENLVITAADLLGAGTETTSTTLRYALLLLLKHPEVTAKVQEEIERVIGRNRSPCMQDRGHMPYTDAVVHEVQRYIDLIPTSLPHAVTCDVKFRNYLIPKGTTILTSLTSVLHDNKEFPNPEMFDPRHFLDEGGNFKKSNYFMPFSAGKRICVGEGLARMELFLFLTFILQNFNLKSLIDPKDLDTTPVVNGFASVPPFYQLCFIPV
Sequence of DNA dC->dU-editing enzyme APOBEC-3G (Homo sapiens) (Q9HC16 whole entry, looked up): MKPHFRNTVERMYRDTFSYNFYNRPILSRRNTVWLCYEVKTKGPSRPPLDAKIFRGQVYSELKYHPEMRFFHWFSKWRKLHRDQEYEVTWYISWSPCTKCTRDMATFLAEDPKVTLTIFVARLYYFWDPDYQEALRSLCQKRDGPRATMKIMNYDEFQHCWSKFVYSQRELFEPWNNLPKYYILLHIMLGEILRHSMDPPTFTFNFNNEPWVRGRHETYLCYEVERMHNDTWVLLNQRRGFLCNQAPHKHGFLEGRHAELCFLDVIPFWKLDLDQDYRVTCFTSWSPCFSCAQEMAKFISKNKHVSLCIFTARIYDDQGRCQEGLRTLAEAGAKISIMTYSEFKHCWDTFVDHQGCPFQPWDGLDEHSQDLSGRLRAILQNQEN
Sequence of Cytochrome P450 2D6 (Homo sapiens) (P10635 whole entry, looked up): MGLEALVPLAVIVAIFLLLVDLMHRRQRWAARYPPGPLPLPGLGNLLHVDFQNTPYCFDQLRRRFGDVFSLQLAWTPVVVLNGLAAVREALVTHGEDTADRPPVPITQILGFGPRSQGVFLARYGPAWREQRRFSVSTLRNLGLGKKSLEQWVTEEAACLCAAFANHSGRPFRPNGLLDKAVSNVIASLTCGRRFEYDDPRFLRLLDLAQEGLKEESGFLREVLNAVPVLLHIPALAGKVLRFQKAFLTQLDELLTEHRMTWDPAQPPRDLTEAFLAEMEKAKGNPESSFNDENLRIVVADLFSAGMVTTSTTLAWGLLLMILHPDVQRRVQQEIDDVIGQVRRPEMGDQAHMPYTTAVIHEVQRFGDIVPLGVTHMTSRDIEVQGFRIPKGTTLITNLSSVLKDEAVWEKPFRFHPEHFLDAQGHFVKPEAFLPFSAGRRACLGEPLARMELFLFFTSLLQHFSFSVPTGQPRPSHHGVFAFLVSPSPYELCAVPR
Sequence of Cytochrome P450 3A4 (Homo sapiens) (P08684 whole entry, looked up): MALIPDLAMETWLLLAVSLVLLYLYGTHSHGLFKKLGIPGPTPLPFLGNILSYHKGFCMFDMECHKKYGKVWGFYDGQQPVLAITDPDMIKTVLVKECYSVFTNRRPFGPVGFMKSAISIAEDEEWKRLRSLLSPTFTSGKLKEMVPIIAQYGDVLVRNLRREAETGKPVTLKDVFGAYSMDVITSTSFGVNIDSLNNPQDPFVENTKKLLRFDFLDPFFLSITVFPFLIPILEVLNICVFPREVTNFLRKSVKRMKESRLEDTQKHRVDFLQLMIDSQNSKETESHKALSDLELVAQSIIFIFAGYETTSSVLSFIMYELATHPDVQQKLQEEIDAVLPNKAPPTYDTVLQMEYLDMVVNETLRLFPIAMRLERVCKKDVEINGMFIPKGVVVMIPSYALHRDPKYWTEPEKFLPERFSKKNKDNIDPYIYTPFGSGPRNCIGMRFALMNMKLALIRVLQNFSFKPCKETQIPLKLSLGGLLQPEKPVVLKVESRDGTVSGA
Sequence of Glucocorticoid receptor (Homo sapiens) (P04150 whole entry, looked up, the tested form may be a part): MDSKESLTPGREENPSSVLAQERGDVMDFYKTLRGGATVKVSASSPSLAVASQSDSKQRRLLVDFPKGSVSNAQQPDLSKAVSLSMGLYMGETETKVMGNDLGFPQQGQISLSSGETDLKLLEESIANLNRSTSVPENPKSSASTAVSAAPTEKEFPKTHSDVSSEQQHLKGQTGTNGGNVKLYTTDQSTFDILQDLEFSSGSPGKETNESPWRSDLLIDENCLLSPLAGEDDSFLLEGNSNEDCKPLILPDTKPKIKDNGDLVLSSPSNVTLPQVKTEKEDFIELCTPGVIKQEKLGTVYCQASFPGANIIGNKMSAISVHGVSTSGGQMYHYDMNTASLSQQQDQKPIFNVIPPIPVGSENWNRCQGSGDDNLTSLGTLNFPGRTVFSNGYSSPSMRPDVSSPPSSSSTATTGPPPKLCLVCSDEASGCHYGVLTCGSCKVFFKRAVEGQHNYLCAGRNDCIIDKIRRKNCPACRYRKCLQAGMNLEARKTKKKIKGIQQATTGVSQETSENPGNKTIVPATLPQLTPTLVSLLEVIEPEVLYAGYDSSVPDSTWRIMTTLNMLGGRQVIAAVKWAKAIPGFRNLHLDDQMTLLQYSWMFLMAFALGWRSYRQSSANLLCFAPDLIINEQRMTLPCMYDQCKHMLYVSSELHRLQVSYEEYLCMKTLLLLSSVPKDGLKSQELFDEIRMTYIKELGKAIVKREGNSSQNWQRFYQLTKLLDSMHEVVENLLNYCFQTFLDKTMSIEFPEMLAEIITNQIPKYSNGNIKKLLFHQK

With `C[C@@H](C(=O)OC1C[C@H]2CC[C@@H](C1)N2C)c1ccc(Br)cc1` (stereo not given in full), the Potency is > 46 µM (inactive) in [1], 3.98 µM (active) in experiment [3] and 31.6 µM (active) in experiment [8]. Besides, the result in experiment [2] was inactive. Further, the activity change, negative = inhibition in experiment [4] (at 57.5 µM (top of the series)) was 2.43% (inactive). Moreover, the values for the max response in [4] (measured here: cell count channel max response), in experiment [4] (measured here: lipid channel max response) and in experiment [9] were 12.6%, 16.9% and -11% (inactive), respectively. Also, the Potency entry in experiment [5], in experiment [6] and in experiment [7] was “inactive” in each case.
Regarding `Fc1ccc(C(OCCN2CCN(C/C=C/c3ccccc3)CC2)c2ccc(F)cc2)cc1`, the Potency result in experiment [6] is “inactive”. The Potency in experiment [7] was 44.7 µM (active); in experiment [9], 20 µM (active).
Take `CC(C)(O)C1O[C@H]2CC[C@@]3(C)[C@@](O)(CC[C@H]4Cc5c([nH]c6ccccc56)[C@@]43C)C2=CC1=O` (stereo not given in full): the Potency entry in experiment [6], in experiment [7] and in experiment [10] was “inactive” throughout. In addition, in [8], the Potency is 39.8 µM (active).
Regarding `Oc1ccc2c3c1O[C@H]1c4[nH]c5ccccc5c4C[C@]4(O)[C@H](C2)N(CC2CC2)CC[C@@]314`, the result in [11], in [13], in [14], in experiment [16], in [17] and in experiment [18] was inactive. In addition, the compound was called inactive in experiment [19] and in experiment [20]. Besides, the activity change, negative = inhibition in [12] was 3.02% (inactive). Also, in [15], the Potency result is “inactive”.
Consider `C[C@H](N)Cc1c[nH]c2ccc(OCc3cccs3)cc12`, for which the result in [11], in experiment [13], in experiment [14], in experiment [16], in experiment [17] and in experiment [18] was inactive. For the same compound, the compound was called inactive in experiment [19] and in experiment [20]. Moreover, the activity change, negative = inhibition in experiment [12] is 7.25% (inactive). Also, the Potency entry in experiment [15] was “inactive”.
For `CN(C(=O)Cc1ccc(Cl)c(Cl)c1)[C@H](CN1CCCC1)c1ccccc1`, the figures for the Potency in experiment [21] and in experiment [22] were 6.31 µM (active) and 0.316 µM (active), respectively.
